From PubChem BioAssay (Tox21)
Results filed as inconclusive are left out. Activity calls are given as the source filed them. Unless noted, calls come from the whole dose curve; as a rule, active = well fitted curve in the direction sought with a large enough effect in the repeat runs; inconclusive = weak or mixed curves; inactive = no such curve, though single readings can be large; an effect the other way counts as inactive or inconclusive.

Assays:
[1] = qHTS assay for small molecule agonists of the p53 signaling pathway (AID 651631; calls by dose curve; note: nearly all actives have a fitted effect of over 15% in size)
How it was run: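 Readout was fluorescence from the LiveBLAzer FRET substrate, applied for 2 h at room temperature after 16 h compound exposure at 37 °C. Cells were the p53RE-bla HCT-116 line, with beta-lactamase driven by p53 response elements.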

[2] = qHTS assay for small molecules that induce genotoxicity in human embryonic kidney cells expressing luciferase-tagged ATAD5 (AID 651632); note: nearly all actives have a fitted effect of over 15% in size
How it was run: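 Increased luciferase signal from ATAD5-tagged reporter cells indicates DNA-damage-driven ATAD5 induction. HEK293T cells are treated for 16 hr at 37C before detection with Amplite.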

[3] = qHTS assay for small molecule agonists of the p53 signaling pathway - cell viability (AID 651633; calls by dose curve; note: nearly all actives have a fitted effect of over 30% in size)
How it was run: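 p53RE-bla cells, seeded at 4,000 per well and rested 5 h at 37 C/5% CO2, received compounds in DMSO for 16 h at 37 C. CellTiter-Glo was then added, and luminescence was read after 30 min at room temperature to gauge cytotoxicity.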

[4] = qHTS assay for small molecules that induce genotoxicity in human embryonic kidney cells expressing luciferase-tagged ATAD5 - cell viability (AID 651634; calls by dose curve; note: nearly all actives have a fitted effect of over 25% in size)
How it was run: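 Cytotoxicity counterscreen in HEK293T cells bearing an ATAD5-luciferase reporter: live-cell protease activity measured by CellTiter-Fluor fluorescence after 15.5 hr compound exposure.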

[5] = qHTS assay for small molecule disruptors of the mitochondrial membrane potential - cell viability (AID 720634; calls by dose curve;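 note: human HepG2 liver cancer cells; nearly all actives have a fitted effect of over 20% in size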)
How it was run: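 After overnight attachment at 37 C, HepG2 cells received compound or DMSO vehicle for 1 hr. Viability is then taken from ATP-driven luminescence following a 30 min room-temperature CellTiter-Glo step.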

[6] = qHTS assay for small molecule disruptors of the mitochondrial membrane potential (AID 720635)
How it was run: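 HepG2 cells (2,000/well) attached overnight at 37C, then took compound for 1 hr at 37C, 5% CO2. Mito-MPS dye was added for 30 min; fluorescence was read at 490/535 nm (monomers) and 540/590 nm (aggregates).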

[7] = qHTS assay to test for compound auto fluorescence at 590 nm (red) in HepG2 cells (AID 720674)
How it was run: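 Compound auto-fluorescence is scored relative to Rose Bengal sodium, measured at 540/590 nm in live HepG2 cultures after 1 hr compound contact (37 C, 5% CO2).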

[8] = qHTS assay to test for compound auto fluorescence at 535 nm (green) in HepG2 cells (AID 720675)
[9] = qHTS assay to test for compound auto fluorescence at 590 nm (red) in HEK293 cells (AID 720679)
How it was run: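 We plated HEK293 cells in 10% dialyzed FBS medium, let them adhere for 4-5 hr, then added 23 nL compound. Overnight at 37C and 5% CO2 preceded fluorescence measurement at 540/590nm.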

[10] = qHTS assay to test for compound auto fluorescence at 535 nm (green) in HEK293 cells (AID 720680)
[11] = qHTS assay to test for compound auto fluorescence at 460 nm (blue) in HEK293 cell free culture (AID 720681)
How it was run: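 Test compounds were pinned into cell-free culture medium (DMEM with 10% FBS) and fluorescence was read directly at Ex/Em 405/460 nm. Signals were expressed as fluorescence equivalents of triamterene, with DMSO vehicle as control.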

[12] = qHTS assay to test for compound auto fluorescence at 535 nm (green) in HEK293 cell free culture (AID 720682)
How it was run: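 Compounds were pin-transferred into cell-free DMEM with 10% FBS, and green fluorescence was read at excitation 485 nm and emission 535 nm. Intensities were expressed as fluorescein-equivalent values.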

[13] = qHTS assay to test for compound auto fluorescence at 590 nm (red) in HEK293 cell free culture (AID 720683)
How it was run: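 Tox21 10K library compounds were pinned into cell-free DMEM with 10% FBS and fluorescence was read at excitation 540 nm. Activity is expressed as Rose Bengal sodium equivalency.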

[14] = qHTS assay to test for compound auto fluorescence at 590 nm (red) in HepG2 cell free culture (AID 720684)
How it was run: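 Measured in medium alone (MEM containing 10% FBS) following pintool addition of compound; emission at 590 nm with 540 nm excitation, referenced to Rose Bengal sodium.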

[15] = qHTS assay to test for compound auto fluorescence at 460 nm (blue) in HepG2 cell free culture (AID 720685)
How it was run: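 Compound (23 nL) or DMSO pinned into cell-free MEM with 10% FBS; blue fluorescence read at 405/460 nm excitation/emission, expressed as auto-fluorescence equivalency to triamterene.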

[16] = qHTS assay to test for compound auto fluorescence at 535 nm (green) in HepG2 cell free culture (AID 720686)
[17] = qHTS assay to test for compound auto fluorescence at 460 nm (blue) in HepG2 cells (AID 720687)
How it was run: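 Cells (2,000/well in MEM with 10% FBS) attached overnight at 37 C, then were exposed to compound or DMSO for 1 hr at 37 C, 5% CO2. Fluorescence read at Ex/Em 405/460 nm, expressed as triamterene-equivalent signal.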

[18] = target: Glucocorticoid receptor (Homo sapiens) (UniProt P04150); experiment: qHTS assay to identify small molecule agonists of the glucocorticoid receptor (GR) signaling pathway (AID 720691; active = well fitted activation curve with a large enough effect in the signal ratio in the repeat runs, not every such curve was filed as active; the % refers to the signal ratio); conditions: GR-bla HeLa, beta-lactamase reporter ratio, 18 h; activation: at 62.4 µM (top of the series)
How it was run: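 Agonist mode in a HeLa line carrying a GRE-controlled beta-lactamase reporter. Compounds act for 18 h at 37 C before a 2 h room-temperature FRET substrate step and fluorescence reading.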

[19] = qHTS assay to test for compound auto fluorescence at 460 nm (blue) in HEK293 cells (AID 720678)
How it was run: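 Triamterene serves as the blue fluorophore standard. Compound signal at 405/460 nm is read in HEK293 wells (2,000 cells, 10% dialyzed FBS) after overnight treatment at 37C.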

[20] = target: Glucocorticoid receptor (Homo sapiens) (UniProt P04150); experiment: qHTS assay to identify small molecule antagonists of the glucocorticoid receptor (GR) signaling pathway (AID 720692; active = well fitted inhibition curve with a large enough effect in the signal ratio in the repeat runs, not every such curve was filed as active; the % refers to the signal ratio)
How it was run: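 Cells plated, rested 4 h at 37 C/5% CO2; compounds in DMSO pin-transferred; dexamethasone added to 5 nM final; 18 h at 37 C; B/G FRET substrate added, 2 h room temperature; fluorescence measured.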

Measured: Potency

Chain of Glucocorticoid receptor (Homo sapiens) (P04150 whole entry, looked up): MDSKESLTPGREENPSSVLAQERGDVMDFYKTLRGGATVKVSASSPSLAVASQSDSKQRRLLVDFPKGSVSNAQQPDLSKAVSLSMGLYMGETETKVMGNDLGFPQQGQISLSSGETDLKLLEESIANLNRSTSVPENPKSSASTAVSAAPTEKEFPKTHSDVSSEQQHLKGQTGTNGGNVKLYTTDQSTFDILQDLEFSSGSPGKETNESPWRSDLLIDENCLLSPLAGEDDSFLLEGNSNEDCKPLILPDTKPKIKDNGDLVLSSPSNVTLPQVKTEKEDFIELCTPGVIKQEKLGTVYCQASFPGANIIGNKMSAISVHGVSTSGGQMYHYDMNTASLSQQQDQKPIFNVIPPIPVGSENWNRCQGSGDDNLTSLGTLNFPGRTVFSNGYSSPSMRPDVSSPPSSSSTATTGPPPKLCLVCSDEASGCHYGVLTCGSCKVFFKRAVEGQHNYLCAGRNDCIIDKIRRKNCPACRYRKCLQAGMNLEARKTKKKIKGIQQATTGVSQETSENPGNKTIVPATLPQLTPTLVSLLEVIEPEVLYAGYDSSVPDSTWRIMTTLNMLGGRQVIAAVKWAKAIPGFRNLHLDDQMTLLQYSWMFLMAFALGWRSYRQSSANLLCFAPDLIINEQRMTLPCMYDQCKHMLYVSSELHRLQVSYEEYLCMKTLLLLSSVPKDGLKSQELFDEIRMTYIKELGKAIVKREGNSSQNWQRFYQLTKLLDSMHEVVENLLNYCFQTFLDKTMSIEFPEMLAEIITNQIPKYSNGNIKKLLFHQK

Cc1ccc(N(C)C)cc1
not listed: [19] | [20]
inactive: all other assays above

CCCCN(CCCC)CCCC
not listed: [5] | [6] | [18]
inactive: all other assays above

COc1ccc(Cl)cc1C(=O)NCCc1ccc(S(=O)(=O)NC(=O)NC2CCCCC2)cc1
not listed: [6] | [18] | [20]
inactive: all other assays above

Cc1cc(C)c(C)cc1C
not listed: [5] | [6] | [18] | [20]
inactive: all other assays above

N[C@@H](Cc1cc(I)c(Oc2cc(I)c(O)c(I)c2)c(I)c1)C(=O)O
not listed: [6] | [19] | [20]
inactive: all other assays above

FC(F)(F)c1ccc(Cl)c(Cl)c1
not listed: [18] | [19]
inactive: all other assays above

CCOC(=O)NNc1nncc2ccccc12
not listed: [6] | [18] | [19] | [20]
inactive: all other assays above

CCCCCCCCCCCCCCCO
not listed: [5] | [6] | [18] | [20]
inactive: all other assays above

O=c1[nH]c(=O)n([C@H]2CCCO2)cc1F
not listed: [2] | [18] | [20]
inactive: all other assays above

Cc1cccc(O)c1
not listed: [19]
inactive: all other assays above

O=C(CC(C(=O)OC1CCCCC1)S(=O)(=O)O)OC1CCCCC1 (stereo not given)
not listed: [18] | [19]
inactive: all other assays above

CCCCC(CC)CO (stereo not given)
not listed: [2] | [20]
inactive: all other assays above

CC1=C(C)S(=O)(=O)CCS1(=O)=O
not listed: [6] | [18] | [20]
inactive: all other assays above

C/C=C1/CC2C=CC1C2 (stereo not given)
not listed: [6] | [19]
inactive: all other assays above

OCCOCCOCCO
not listed: [19] | [20]
inactive: all other assays above

Cc1cnc(C(=O)NCCc2ccc(S(=O)(=O)NC(=O)NC3CCCCC3)cc2)cn1
not listed: [6] | [20]
inactive: all other assays above

CCCCCCOCCO
not listed: [18] | [19] | [20]
inactive: all other assays above
